# Reference: the supplement of paper PMC13094657
# Where a name gives a salt, the structure may show the parent alone. ± gives the standard deviation of the averaged measurements.
# What was measured:
# MDA-MB-231 [1] = test: cell viability relative to vehicle unstimulated control (fraction); higher = more viable cells; details: pre-treatment time: 18 h then 24 h IFNg/TNF
# MDA-MB-231 [2] = test: kynurenine production, fold change vs DMSO IFNg/TNF control; higher = more kynurenine produced (less inhibition); details: pre-treatment time: 18 h then 24 h IFNg/TNF
# In short: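 MDA-MB-231 cells were seeded in 96-well plates at 7 × 10^4/well and, 24 h later, pre-treated for 18 h with each natural product in 0.1% DMSO. They were then stimulated for 24 h at 37°C with IFNγ (1 U/ml) and TNF (6.25 ng/ml). Supernatants were treated with trichloroacetic acid and p-dimethylaminobenzaldehyde and read at 492 nm against 0–100 μM standards. Kynurenine production is expressed as fold change over cytokine-stimulated vehicle wells on the same plate and, in the first screening round, averaged across duplicate plates.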
# 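For cell viability relative to vehicle unstimulated control in this document: viability of the cells left after supernatant collection, read with Deep Blue dye added for 4 h, as absorbance at 570 nm minus 600 nm.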
SMILES,cell viability (MDA-MB-231 [1]),kynurenine production (MDA-MB-231 [2])
COc1cc2c(=O)c3c(O)c([C@@H]4O[C@H](CO[C@@H]5OC[C@](O)(CO)[C@H]5O)[C@@H](O)[C@H](O)[C@H]4O)c(O)cc3oc2cc1O [Polygalaxanthone III] (compound dose: 10 uM),1 ± 0.048,1.01 ± 0.037
COc1ccc2c3c1O[C@H]1C[C@@H](O)C=C[C@@]31CCN(C)C2 [Galantamine hydrobromide] (compound dose: 10 uM),1.04,0.792 ± 0.067
CSC(=O)OCC1=C[C@@H]2OC(=O)C3=CO[C@@H](O[C@@H]4O[C@H](CO)[C@@H](O)[C@H](O)[C@H]4O)[C@H]1[C@@H]32 [Paederoside] (compound dose: 10 uM),1.14 ± 0.027,0.937 ± 0.11
COC(=O)C1=C2CCOC3=C2C2=C1C(=O)[C@@H]1C[C@H]4N(C[C@@H](CC3)[C@@]24C)C[C@H]1C [Daphnicyclidin D] (compound dose: 10 uM),0.948 ± 0.076,0.831 ± 0.18
C[C@@H]1C(=O)O[C@H]2C[C@@]34O[C@@H]5OC(=O)[C@H](O)[C@@]56[C@H](C(C)(C)C)[C@H](O)C(OC3=O)[C@]64[C@]21O (stereo not given in full) [Ginkgolide J] (compound dose: 10 uM),0.962 ± 0.014,0.875 ± 0.023
CC(C)(O)[C@H]1CC[C@@](C)([C@H]2[C@@H](O)C[C@@]3(C)[C@@H]4C[C@H](O)[C@H]5C(C)(C)[C@@H](O)CC[C@@]56C[C@@]46CC[C@]23C)O1 [Cyclogalegenin] (compound dose: 10 uM),0.999 ± 0.043,0.854 ± 0.064
CO[C@H]1O[C@@H]2O[C@@]3(C)CC[C@H]4[C@H](C)CC[C@@H]([C@H]1C)[C@@]24OO3 [Artemether] (compound dose: 10 uM),1 ± 0.11,0.37 ± 0.12
CC(C)=CCC[C@](C)(O)[C@H]1CC[C@]2(C)[C@@H]1[C@H](O)C[C@@H]1[C@@]3(C)CC[C@H](O[C@@H]4O[C@H](CO)[C@@H](O)[C@H](O)[C@H]4O[C@@H]4O[C@H](CO)[C@@H](O)[C@H](O)[C@H]4O)C(C)(C)[C@@H]3CC[C@]12C [20(S)-Ginsenoside Rg3] (compound dose: 10 uM),1 ± 0.046,0.969 ± 0.28
C[C@@H]1CC[C@]2(C)CC[C@]3(C)C(=CC(=O)C4[C@@]5(C)CC[C@@H](O)[C@](C)(C(=O)O)C5CC[C@]43C)C2[C@H]1C (stereo partly drawn) [11-Keto-beta-boswellic acid] (compound dose: 10 uM),0.949 ± 0.013,0.94 ± 0.12
CC1(C)[C@@H](O)CC[C@]2(C)[C@H]3CC=C4[C@@H]5C[C@@]6(C)C[C@H](OC6=O)[C@]5(C)CC[C@@]4(C)[C@]3(C)CC[C@@H]12 [Wilforlide A] (compound dose: 2 uM),0.877 ± 0.047,0.834 ± 0.13
C[C@H]1[C@H](C)CC[C@]2(C(=O)O)CC[C@]3(C)C(=CC[C@@H]4[C@@]5(C)C[C@@H](O)[C@H](O)C(C)(C)[C@@H]5CC[C@]43C)[C@H]12 [Corosolic acid] (compound dose: 10 uM),1.07 ± 0.16,1.19 ± 0.13
C=C(C)[C@H]1CC=C(C)CC1 [(r)-(+)-limonene] (compound dose: 10 uM),0.986 ± 0.032,0.907 ± 0.04
C/C=C(/C)C(=O)O[C@H]1C(C)=C[C@]23C(=O)[C@@H](C=C(COC(C)=O)[C@@H](O)[C@]12O)[C@H]1[C@@H](C[C@H]3C)C1(C)C [20-O-Acetylingenol-3-angelate] (compound dose: 10 uM),1.1 ± 0.091,0.874 ± 0.053
C[C@@H]1CC[C@]2(C(=O)O)CC[C@]3(C)C(=CC[C@@H]4[C@@]5(C)CC[C@H](O)[C@@](C)(CO)[C@@H]5CC[C@]43C)[C@@H]2[C@]1(C)O [Rotundic acid] (compound dose: 10 uM),0.8829 ± 0.0033,0.929 ± 0.021
C[C@H]1[C@H](C)CC[C@]2(CO)CC[C@]3(C)C(=CC[C@@H]4[C@@]5(C)CC[C@H](O)C(C)(C)[C@@H]5CC[C@]43C)[C@H]12 [Uvaol] (compound dose: 10 uM),1.03 ± 0.14,0.98 ± 0.3
CC[C@@H](C(=O)[C@@H](C)[C@@H](O)[C@H](C)CCc1ccc(C)c(O)c1C(=O)O)[C@H]1O[C@](CC)([C@H]2CC[C@](O)(CC)[C@H](C)O2)C[C@@H]1C [Lasalocid] (compound dose: 10 uM),0.877 ± 0.017,0.509 ± 0.022
C[C@H](CCC(=O)NCC(=O)O)[C@H]1CC[C@H]2[C@@H]3[C@H](O)C[C@@H]4C[C@H](O)CC[C@]4(C)[C@H]3CC[C@]12C [Glycochenodeoxycholic acid (sodium salt)] (compound dose: 10 uM),0.956 ± 0.082,0.955 ± 0.14
C/C=C(\C)C(=O)O[C@H]1[C@H](O)[C@]2(COC(C)=O)[C@H](O)C[C@]3(C)C(=CC[C@@H]4[C@@]5(C)CC[C@H](O[C@@H]6O[C@H](C(=O)O)[C@@H](O[C@@H]7O[C@H](CO)[C@@H](O)[C@H](O)[C@H]7O)[C@H](O)[C@H]6O[C@@H]6O[C@H](CO)[C@@H](O)[C@H](O)[C@H]6O)[C@](C)(CO)[C@@H]5CC[C@]43C)[C@@H]2CC1(C)C [Isoescin IA] (compound dose: 10 uM),1.001 ± 0.0061,0.779 ± 0.12
CC(C)=CCC[C@@](C)(O)[C@H]1CC[C@]2(C)[C@@H]1[C@H](O)C[C@@H]1[C@@]3(C)CC[C@H](O)C(C)(C)[C@@H]3CC[C@]12C [(20R)-Protopanaxadiol] (compound dose: 10 uM),0.9532 ± 0.0069,0.793 ± 0.14
CC1=CC[C@@H](C(C)(C)O)CC1 [(-)-α-terpineol] (compound dose: 10 uM),0.979 ± 0.044,0.913 ± 0.057
C=C1C(=O)O[C@@H]2/C=C(\C)CC/C=C(\C)CC[C@@H]12 [Costunolide] (compound dose: 10 uM),1.03 ± 0.059,0.474 ± 0.063
C[C@H]1O[C@@H](O[C@H]2CC[C@@]3(C)[C@@H](CC[C@]4(C)[C@@H]3C=C[C@]35OC[C@@]6(CCC(C)(C)C[C@H]63)[C@H](O)C[C@]54C)[C@]2(C)CO)[C@H](O)[C@@H](O[C@@H]2O[C@H](CO)[C@@H](O)[C@H](O)[C@H]2O)[C@H]1O [Saikosaponin D] (compound dose: 10 uM),0.922 ± 0.044,0.603 ± 0.2
COc1ccc(SC)cc1 [4-methoxythioanisole] (compound dose: 10 uM),0.965 ± 0.057,0.973 ± 0.12
CC(=O)OCC1=CCC2C(C=C(C)C(=O)C3(OC(C)=O)CC(C)C(OC(=O)c4ccccc4)C3C1OC(C)=O)C2(C)C (stereo not given) [Euphorbia factor L7b] (compound dose: 10 uM),1.07 ± 0.03,0.936 ± 0.035
CC1(C)CC[C@]2(C(=O)O)CC[C@]3(C)C(=CC[C@@H]4[C@@]5(C)CC[C@H](O[C@@H]6O[C@H](C(=O)O)[C@@H](O)[C@H](O[C@@H]7OC[C@@H](O)[C@H](O)[C@H]7O)[C@H]6O)C(C)(C)[C@@H]5CC[C@]43C)[C@@H]2C1 [Momordin Ic] (compound dose: 10 uM),1.07 ± 0.023,0.967 ± 0.2
C=C1C(=O)O[C@@H]2CC(C)=C([C@@H](C)CCCOC(C)=O)[C@@H](O)[C@H]12 [Inulicin] (compound dose: 10 uM),0.912 ± 0.096,1.16 ± 0.15
C[C@H](CC[C@@H](O[C@@H]1O[C@H](CO[C@@H]2O[C@H](CO)[C@@H](O)[C@H](O)[C@H]2O)[C@@H](O)[C@H](O)[C@H]1O)C(C)(C)O)[C@H]1CC[C@@]2(C)[C@@H]3CC=C4[C@@H](CC[C@H](O[C@@H]5O[C@H](CO)[C@@H](O)[C@H](O)[C@H]5O)C4(C)C)[C@]3(C)[C@H](O)C[C@]12C [Mogroside III] (compound dose: 10 uM),0.857 ± 0.018,0.997 ± 0.13
CC(C)=CCC[C@](C)(O[C@@H]1O[C@H](CO)[C@@H](O)[C@H](O)[C@H]1O)[C@H]1CC[C@]2(C)[C@@H]1[C@H](O)C[C@@H]1[C@@]3(C)CC[C@H](O)C(C)(C)[C@@H]3CC[C@]12C [Ginsenoside C-K] (compound dose: 10 uM),0.969 ± 0.016,0.912 ± 0.14
C=C1CC[C@H]2[C@@H](/C=C(\C)C(=O)[C@@]3(OC(C)=O)C[C@H](C)[C@H](OC(=O)c4cccnc4)[C@@H]3[C@H]1OC(C)=O)C2(C)C [Euphorbia factor L8] (compound dose: 10 uM),1.1 ± 0.075,0.89 ± 0.083
O=c1c(O)c(-c2ccc(O)cc2)oc2cc(O)cc(O)c12 [Kaempferol] (compound dose: 10 uM),0.969 ± 0.079,0.672 ± 0.023
